Compound activity deposited in PubChem by several laboratories.
Compounds with a hit are over-represented: about 0.97% of the library has one in this group of screens.
AGP1 TOR yeast: alters AGP1-GFP fluorescence in TOR pathway yeast screen | S. cerevisiae AGP1-GFP multiplex flow cytometry, 3 h; GFP as percent of DMSO wells | GFP response vs DMSO, % at 10 µM | 320,000 tested, 0.02% active | AID 2066;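 active = GFP response relative to DMSO above a set limit, near screen average plus 3 SD, cut at about 150% in these data; inconclusive = fewer than 70 cells counted for the yeast strain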;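 also: median GFP channel fluorescence of the gated AGP1 strain per well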
GASC-1 inh: human JMJD2C demethylase inhibition; Q9H3R0; GST-JMJD2C(1-420) H3K9me3 demethylation, DELFIA europium; inhibition, % at 2.35 µM; 330,000 tested, 0.069% active; AID 2099;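 active = more than half of a compound's replicate wells show inhibition beyond 50%, single wells judged on their own value; inconclusive = some, but no more than half, of replicates pass 50% inhibition; inactive = no replicate passes 50% inhibition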;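 also: signal counts dimethyl H3K9 product captured on neutravidin plate; 0% = median of DMSO wells and 100% = 0.3 times that DMSO median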
Target sequence (Q9H3R0 1-420 limits assumed): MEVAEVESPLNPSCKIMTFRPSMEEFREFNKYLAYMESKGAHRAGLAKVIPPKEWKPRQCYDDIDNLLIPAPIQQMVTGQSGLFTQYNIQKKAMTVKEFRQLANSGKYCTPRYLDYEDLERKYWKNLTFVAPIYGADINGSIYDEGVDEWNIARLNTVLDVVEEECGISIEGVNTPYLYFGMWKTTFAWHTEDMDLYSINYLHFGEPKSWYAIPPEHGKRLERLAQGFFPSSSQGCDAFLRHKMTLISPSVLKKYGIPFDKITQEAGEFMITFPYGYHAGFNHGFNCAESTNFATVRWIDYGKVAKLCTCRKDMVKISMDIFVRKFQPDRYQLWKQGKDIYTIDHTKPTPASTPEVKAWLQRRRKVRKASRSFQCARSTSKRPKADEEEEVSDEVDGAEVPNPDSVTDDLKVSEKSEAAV
CIT2-GFP yeast: alters CIT2-GFP fluorescence in TOR pathway yeast screen; GFP response vs DMSO, % at 10 µM; 320,000 tested, 0.065% active; AID 2029; S. cerevisiae CIT2-GFP strain, flow cytometry, 3 h; 100 means same as DMSO wells;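 active = GFP response relative to DMSO above a set limit, near the screen mean plus 3 SD, cut at about 150% in these data; inconclusive = Fewer than 70 cells measured for a yeast strain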;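 also: ratio of well median GFP fluorescence to mean of DMSO wells on the plate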
LAP4 TOR yeast: yeast TOR pathway LAP4-GFP modulation | S. cerevisiae LAP4-GFP multiplex, flow cytometry GFP, 3 h; median GFP as percent of DMSO wells | GFP response vs DMSO, % at 10 µM | 320,000 tested, 0.34% active | AID 2023;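 active = GFP response vs DMSO above a set limit, about the screen mean plus 3 SD, cut at about 150% in these data; inconclusive = under 70 cell events counted for the yeast strain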
RPL19A-GFP yeast: modulators of TOR pathway RPL19A-GFP in S. cerevisiae; S. cerevisiae RPL19A-GFP strain, flow cytometry, 3 h; hits give low values; 330,000 tested, 0.3% active; percent response vs DMSO, % at 10 µM;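 active = percent response vs DMSO below 50%; inconclusive = fewer than 70 events counted for the yeast strain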;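 also: median channel GFP fluorescence of the barcoded RPL19A-GFP strain; ratio of sample median GFP to plate DMSO average so 100% = DMSO; lower means less RPL19A-GFP as with rapamycin TOR inhibition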
MEP2-GFP yeast: yeast TOR pathway MEP2-GFP modulation; GFP response vs DMSO, % at 10 µM; 330,000 tested, 0.51% active; AID 2016; S. cerevisiae MEP2-GFP strain, flow cytometry GFP, 3 h; 100% = DMSO control level;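 active = GFP response versus DMSO above a set limit, roughly screen mean plus 3 SD, cut at about 180% in these data; inconclusive = fewer than 70 cells counted for a yeast strain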;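 also: median GFP fluorescence of the barcode-gated MEP2-GFP cells per well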
LAP4-GFP pick2: second confirmation of modulators of TOR reporter LAP4-GFP in yeast; S. cerevisiae LAP4-GFP strain, flow cytometry GFP, 3 h; 590 tested, 20% active; GFP response vs DMSO, % at 10 µM; shares compounds with LAP4 TOR yeast; AID 2621;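 active = GFP signal as percent of the solvent control above about 150%, meaning raised reporter expression, limit read from the data; inconclusive = fewer than 70 cells counted in the well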;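 also: ratio of well median GFP fluorescence to plate DMSO mean so 100% = DMSO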
MEP2-GFP pick2: reconfirmed MEP2-GFP TOR pathway modulator in yeast. shares compounds with LAP4 TOR yeast. S. cerevisiae MEP2-GFP strain, flow cytometry GFP, 3 h. GFP response vs DMSO, % at 10 µM. 590 tested, 10% active. AID 2622;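 active = GFP signal above 150% of the solvent control wells, that is a rise of more than half; inconclusive = fewer than 70 yeast cells counted in the well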;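 also: median channel GFP fluorescence of all gated yeast cells per well; ratio of median GFP to plate DMSO average so 100% = DMSO level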
RPL19A-GFP pick2: yeast RPL19A-GFP TOR reporter modulation, second cherry pick. shares compounds with LAP4 TOR yeast. S. cerevisiae RPL19A-GFP strain, flow cytometry GFP, 3 h; hits give low values; 100% means same as DMSO wells. GFP response vs DMSO, % at 10 µM. 590 tested, 3% active. AID 2623;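 active = under 65% GFP response relative to DMSO; inconclusive = yeast strain with under 70 measured events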;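 also: median GFP channel fluorescence per well over the all cells gate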
CIT2-GFP pick2: reconfirmed modulator of CIT2-GFP TOR reporter in yeast. GFP response vs DMSO, % at 10 µM. shares compounds with LAP4 TOR yeast. 590 tested, 8% active. S. cerevisiae CIT2-GFP strain, flow cytometry GFP, 3 h; DMSO control wells read 100%;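 active = GFP response vs DMSO above about 150%, limit read from the data; inconclusive = fewer than 70 events counted for a yeast strain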;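 also: median green fluorescence per well over all gated yeast cells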
AGP1-GFP pick2: yeast AGP1-GFP TOR reporter modulation, second cherry pick | shares compounds with LAP4 TOR yeast | S. cerevisiae AGP1-GFP strain, flow cytometry GFP, 3 h | percent response vs DMSO, % at 10 µM | 590 tested, under 10 active;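 active = over 150 percent of DMSO response; inconclusive = yeast strain measured with under 70 events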;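 also: median GFP channel fluorescence over all cells without mother daughter split; sample median GFP divided by mean DMSO control so 100% equals DMSO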
Yeast autofluor: compound is autofluorescent in yeast s288c cells. shares compounds with LAP4 TOR yeast. fluorescence change (kMESF span) at 33 µM. S. cerevisiae s288c, 520 nm autofluorescence, flow cytometry, 3 h; hits give high values; zero means same as solvent-only cells. AID 2757. 610 tested, under 10 active;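 active = fluorescence span over the dose series, or activity score, above about 33, limit read from the data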
TORC1 bypass: stops wildtype yeast growth while TORC1 bypass cells still grow; shares compounds with LAP4 TOR yeast; S. cerevisiae BY4741 spot growth rating, 48-72 h; hits give low values; growth rating (0-3) at 30 µM; 120 tested, under 10 active;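 active = growth rating at most 1 for wild type yeast while the TORC1 bypass strain still grows fully, rated 3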
* = called active by the depositor; i = inactive; ? = inconclusive; nt = no result shown.

SMILES | AGP1 TOR yeast | GASC-1 inh | CIT2-GFP yeast | LAP4 TOR yeast | RPL19A-GFP yeast | MEP2-GFP yeast | LAP4-GFP pick2 | MEP2-GFP pick2 | RPL19A-GFP pick2 | CIT2-GFP pick2 | AGP1-GFP pick2 | others
CCC1CCCCN1C(=O)C(=O)c1cn(CC(=O)N(CC)CC)c2ccccc12 (centres undefined) | 123 | 12 | 181* | 104 | 105 | 106 | 101 | 103 | 98 | 99 | 100
Cc1ccc(S(=O)(=O)/N=C(\Sc2ccccc2)c2ccccc2)cc1 | 104 | 0 | 80 | 174* | 89 | 96 | nt | nt | nt | nt | nt | Yeast autofluor=0
COc1cccc(/C=c2\sc3nc(-c4cccs4)nn3c2=O)c1OC | 117 | -5 | 113 | 113 | 114 | 105 | nt | nt | nt | nt | nt
Cc1c(F)cccc1NS(=O)(=O)c1ccc2c(c1)c(=O)n(C)c(=O)n2C | 100 | -7 | 90 | 112 | 95 | 106 | nt | nt | nt | nt | nt
N=c1c(S(=O)(=O)c2ccccc2)cc2c(=O)n3ccccc3nc2n1Cc1cccnc1 | 111 | -6 | 96 | 110 | 96 | 99 | nt | nt | nt | nt | nt
O=C1C=CC(=O)N1N(c1ccccc1)c1ccccc1 | 72 | i | 74 | 122 | 100 | 84 | nt | nt | nt | nt | nt | Yeast autofluor=1
CC[C@]12CCCN3CCc4c(n(c5ccccc45)C(=O)C1)C32 (some centres undefined) | 89 | -41 | 84 | 167* | 82 | 93 | 98 | 101 | 98 | 95 | 96
O=C(O)CCC(=O)Nc1ccc(S(=O)(=O)N2CCCC2)cc1 | 92 | -5 | 87 | 90 | 88 | 100 | nt | nt | nt | nt | nt
CCCCn1c(N)c(N(CC(C)C)C(=O)COC(=O)C2(c3ccccc3)CC2)c(=O)[nH]c1=O | 110 | -7 | 99 | 110 | 101 | 101 | nt | nt | nt | nt | nt
Cc1sc(/C=C2\C(=O)ON=C2c2ccccc2)cc1Br | 91 | -4 | 98 | 91 | 103 | 103 | 99 | 102 | 98 | 106 | 99 | Yeast autofluor=0
CCOc1ccccc1CN1CCNC(=O)C1CC(=O)NCCc1ccccn1 (centres undefined) | 99 | 0 | 93 | 105 | 99 | 102 | nt | nt | nt | nt | nt
Cc1ccc(S(=O)(=O)/N=C(/Sc2ccccc2C(=O)O)c2ccccc2)cc1 | 94 | -12 | 91 | 98 | 98 | 97 | 111 | 102 | 102 | 105 | 93
O=S(=O)(/N=C(\c1ccccc1)N1CCOCC1)c1ccc(Cl)cc1 | 105 | -7 | 104 | 94 | 102 | 101 | nt | nt | nt | nt | nt
O=c1c2cc(Cl)ccc2nc(-c2ccccc2Cl)n1O | 76 | 5 | 75 | 113 | 60 | 95 | 105 | 98 | 100 | 88 | 104
Cn1c(N2CCC(C(N)=O)CC2)nc2c1c(=O)n(Cc1ccc(Cl)cc1)c(=O)n2C | 101 | -1 | 96 | 103 | 96 | 104 | nt | nt | nt | nt | nt
CCN(Cc1nc2ccccc2c(=O)[nH]1)C(=O)c1ccc(C)c(NC(=O)c2ccco2)c1 | 94 | 0 | 87 | 105 | 93 | 95 | nt | nt | nt | nt | nt
